# Assay outcomes (PubChem BioAssay)
# Shown are actives, neighbours in structure and some others; about 3.9% of the full set was active somewhere.
# Anthrax LF prot: Bacillus anthracis LF protease inhibitors, primary screen, biochemical, multiplex microsphere, MLPCN library; Lethal factor (Bacillus anthracis), P15917; multiplex microsphere protease cleavage assay; inhibition, % at 10 µM; hit rate 0.12% among 360,000; AID 588501, 2011; note: plate controls were buffer without enzyme for full effect and enzyme alone for no effect
# Target sequence (P15917 whole entry, looked up): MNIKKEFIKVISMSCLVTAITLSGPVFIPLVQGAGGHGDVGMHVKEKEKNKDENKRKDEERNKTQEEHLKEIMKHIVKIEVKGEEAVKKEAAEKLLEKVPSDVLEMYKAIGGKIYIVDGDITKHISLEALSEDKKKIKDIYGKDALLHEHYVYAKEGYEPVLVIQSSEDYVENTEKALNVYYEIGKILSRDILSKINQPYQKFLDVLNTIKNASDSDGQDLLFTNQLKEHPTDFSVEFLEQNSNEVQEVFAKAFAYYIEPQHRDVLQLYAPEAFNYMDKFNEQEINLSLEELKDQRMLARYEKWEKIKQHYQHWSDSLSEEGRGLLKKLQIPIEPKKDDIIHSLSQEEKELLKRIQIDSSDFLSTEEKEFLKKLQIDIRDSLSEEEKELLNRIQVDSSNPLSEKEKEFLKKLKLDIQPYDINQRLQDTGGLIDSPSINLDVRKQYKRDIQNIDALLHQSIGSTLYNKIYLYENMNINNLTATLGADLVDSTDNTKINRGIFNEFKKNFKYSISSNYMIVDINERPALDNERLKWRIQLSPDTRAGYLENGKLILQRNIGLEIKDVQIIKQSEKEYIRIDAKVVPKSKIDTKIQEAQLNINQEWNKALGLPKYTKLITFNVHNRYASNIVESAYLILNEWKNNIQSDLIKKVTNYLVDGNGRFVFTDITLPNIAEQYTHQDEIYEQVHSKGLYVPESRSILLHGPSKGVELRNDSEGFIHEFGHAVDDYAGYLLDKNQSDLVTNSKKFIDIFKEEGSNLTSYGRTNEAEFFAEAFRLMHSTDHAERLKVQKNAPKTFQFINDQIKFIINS
# CCHFV vOTU inh: CCHFV vOTU protease inhibitors, primary screen, biochemical, Pep-AMC substrate, fluorescence. inhibition, % at 11.5 µM. hit rate 0.55% among 370,000; in the data active = inhibition above about 30%; note: 0% = vehicle wells with enzyme and 100% = no enzyme wells
# SARS 3CLpro inh: SARS-CoV 3CLpro protease inhibitors, primary screen, biochemical, quenched FRET; Replicase polyprotein 1ab (Severe acute respiratory syndrome coronavirus), P0C6X7; recombinant SARS-CoV 3CLpro, quenched FRET peptide cleavage; inhibition, % at 6 µM; hit rate 0.14% among 290,000; AID 1706, 2009; in the data active = inhibition above about 12%
# BoNT F protease: BoNT/F light chain protease inhibitors, primary screen, biochemical, flow cytometry, MLPCN library; Multiplex microsphere protease cleavage assay; inhibition, % at 10 µM; Botulinum neurotoxin type F light chain protease (Clostridium botulinum); hit rate 0.22% among 360,000; AID 588497, 2011; in the data active = inhibition above about 35%, passing the limit was not always enough; inconclusive = no clear call, values can overlap the other calls; note: plate controls were buffer without enzyme for full effect and enzyme alone for no effect
# Bead autofluor: compound fluorescence in toxin protease inhibitor counterscreen. compound autofluorescence counterscreen, microsphere flow cytometry; active compounds read high. fluorescence intensity (concentration not given with the values). hit rate 3.1% among 360,000. AID 624483; in the data active = fluorescence intensity above about 16000; inconclusive = no clear call, values can overlap the other calls
# BoNT-A LC inh2: BoNT/A light chain protease inhibitors, primary screen, biochemical, flow cytometry, MLPCN library | multiplex microsphere protease substrate cleavage | inhibition, % at 10 µM | hit rate 0.17% among 360,000 | AID 588499, 2011; note: plate controls were buffer without enzyme for full effect and enzyme alone for no effect
# Active calls of the source: *; u = inconclusive; x = no result given. Cut-off read from the data, not from the text of the source, unless noted: active = inhibition above about 30%; inconclusive = no clear call, values can overlap the other calls; inactive = below that.
SMILES,Anthrax LF prot,CCHFV vOTU inh,SARS 3CLpro inh,BoNT F protease,Bead autofluor,BoNT-A LC inh2
CC[C@@H](CCCCCC#N)CCC(=O)N(c1ccccc1)c1ccccc1,x,18,x,x,x,x
Cn1nc(C(F)(F)F)c(/C=N/OC(=O)c2ccccc2Cl)c1SCc1ccc(Cl)cc1,-4,-4,1,-4,23366*,1
O=[N+]([O-])c1ccc(OCCCN2CCC(C(O)(c3ccccc3)c3ccccc3)CC2)c(Cl)c1,x,12,x,x,x,x
COc1ccc2cc3[n+](cc2c1O)CCc1cc2c(cc1-3)OCO2,-33,101*,x,-50,4478,-1
COc1ccc(NC(=O)CSc2nnc(-c3ccccc3C)n2N)cc1,-1,0,0,-2,22454*,-2
CC1CCN(CCCCOc2ccccc2F)CC1,2,-6,-3,0,4189,3
N/C(=N\OC(=O)Cc1ccc(-c2ccccc2)cc1)c1cccc([N+](=O)[O-])c1,-4,4,4,-4,16257*,-1
C[C@H](NC(=O)CCn1nnc2ccccc2c1=O)C(=O)O,x,-4,0,x,x,x
O=C(NCCCN1CCOCC1)C(C(=O)c1ccccc1)n1ccccc1=O (stereo unspecified),-1,-7,0,1,22755*,1
COc1cc2c(cc1NC(=O)COc1ccccc1OC)oc1ccccc12,-1,4,-2,0,20273*,1
Cc1cc(C)cc(NC(=O)NC2CCN(S(=O)(=O)c3ccc(F)cc3)CC2)c1,x,-3,x,x,x,x
Clc1ccc(-c2nnnn2-c2ccc(Cl)cc2)cc1,x,-5,2,x,x,x
CCN(CC)C(=O)CC[C@H]1CC[C@]2(CCCN(C(=O)c3ccno3)C2)O1,x,-3,x,x,x,x
CN(C)c1cccc(NC(=O)CCc2ccccc2)c1,25,12,2,75*,7865,12
CCN(Cc1ccccc1)Cc1cccc([N+](=O)[O-])c1,0,-9,4,-4,10649,0
Cc1cccc(C)c1OCC(O)CNC(C)C (stereo unspecified),-2,10,5,0,2989,0
C=CCn1c(SC(C)C(=O)NCc2ccc3c(c2)OCO3)nc2scc(-c3ccccc3)c2c1=O (stereo unspecified),1,5,-4,1,16316*,1
COC(=O)[C@]12C[C@H](CC(=O)N3CCOCC3)C(=O)N(Cc3ccc4c(c3)OCO4)C1=C[C@H](C(C)C)O[C@@H]2C1CC1,x,-7,x,x,x,x
O=C(c1ccc([N+](=O)[O-])cc1)N(Cc1ccc(Cl)cc1)N1C(=O)CCCC1=O,-2,-7,9,-6,17414*,-5
C/C(C=NNC(=O)CSc1nnc(-c2ccc(Cl)cc2)n1-c1ccccc1)=C\c1ccccc1,x,4,x,x,x,x
Cc1oc2c(c1C(=O)NCc1cccnc1)C(=O)c1ccccc1C2=O,x,x,4,x,x,x
CC(C)C[C@@H]1COc2cc(N3CCCC3)ccc2S(=O)(=O)N1C,x,-2,x,x,x,x
COc1cccc(N2CCN(C3CCCC(C)C3)CC2)c1 (stereo unspecified),-7,x,0,-4,24685*,-4
CN(C)S(=O)(=O)c1cccc(NC(=S)Nc2cc(Cl)cc(Cl)c2)c1,-1,1,1,-2,23036*,u
CCSc1nnc(NC(=O)CSc2nnc(Cc3cccn3C)n2CCc2ccccc2)s1,-4,-12,7,2,20173*,u
SMILES,Anthrax LF prot,CCHFV vOTU inh,SARS 3CLpro inh,BoNT F protease,Bead autofluor,BoNT-A LC inh2
Cc1ccc(-c2nc(CSCC(=O)NCCN3CCN(Cc4ccccc4)CC3)c(C)o2)cc1,-3,-7,7,-5,17085*,-3
CCOC(=O)[C@@]12CCC3=C1N(CCC3)C(=O)[C@H](CC(=O)NCC13CC4CC(CC(C4)C1)C3)C2,x,3,x,x,x,x
O=C(Nc1ccc(Cl)cc1Cl)c1n[nH]c(Cn2cncn2)n1,3,-4,-4,-3,20568*,u
O=c1c2ccccc2sn1-c1ccc(S(=O)(=O)N2CCCCC2)cc1,-6,-2,-3,-6,6856,17
CCCCn1c(=NC(=O)c2ccc3c(c2)OCO3)c(C#N)cc2c(=O)n3cccc(C)c3nc21,49*,-38,1,38*,2551,63*
O=C(NCCN1CCOCC1)c1cc(-c2ccco2)on1,-6,-10,-6,-7,17211*,-4
CC1(C)NC(=O)N(CCCOc2ccc(Br)cc2Cl)C1=O,-3,-3,6,-2,23298*,-1
CC(C)(C)OC(=O)[C@H](Cc1ccccc1)NC(=O)c1nc[nH]c1C(=O)N[C@@H](CCCCN)C(=O)OC(C)(C)C,1,16,x,-23,3391,-1
COc1cccc2cc(C(=O)N3CCCCC3C)c(=O)oc12 (stereo unspecified),-4,-3,0,-8,3326,-1
Cn1c(=O)n(CCC(=O)O)c2ccccc21,0,6,-1,-6,3405,0
CCn1c(=O)cc(SCC(=O)N2CCC(C)CC2)c2ccccc21,0,-9,-4,4,15393,u
CCOc1ccc(Cc2nnc(SCC(N)=O)n2C)cc1,0,-11,-2,-4,21499*,-2
CCOc1ccccc1-n1c(SCC(N)=O)nnc1-c1ccccc1,1,-13,4,-4,16659*,u
O=C(CN1C(=O)CCSc2ccccc21)Nc1ccc(Cl)c(Cl)c1,x,-4,x,x,x,x
COc1ccc(OCCCn2cc(/C=C3/C(=N)N4C=C(C)SC4=NC3=O)c3ccccc32)cc1,2,0,-3,-27,12019,8
COc1ccccc1C(=O)Nc1c(C)n(C)n(-c2ccccc2)c1=O,0,-9,-1,-1,22949*,-1
CCCCCCn1c(SCC(=O)Nc2cc(C)on2)nc2ccccc2c1=O,-3,6,6,-1,16827*,-2
O=[N+]([O-])c1cccc(/C=N/n2c(COc3ccccc3)n[nH]c2=S)c1,-8,4,0,3,16172*,0
Cc1ccc(Cc2nnc3n(-c4ccccc4)nc(C(=O)c4ccccc4)n3c2=O)cc1,-1,1,4,-5,21560*,-3
